# LMNA splice mod: qHTS Assay for Modulators of Lamin A Splicing. Potency, µM (series often up to 46.1 µM), inactives show at the top dose ratio change, negative = inhibition, most hits filed as inhibitors. actives 0.01% (n = 200,000). HeLa LMNA splicing GFP/RFP minigene ratio, 48 h; active = well fitted inhibition curve with a large enough effect in the signal ratio, with a control signal flat, not every such curve was filed as active; inconclusive = small, poorly fitted or top-dose-only effect, or effect the other way, or a change in a side signal; the % refers to the signal ratio; note: potency is the fitted concentration of half-maximal effect
#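 Read-out is the ratio of GFP to DsRed2 object intensity, acquired by 488 nm laser-scanning cytometry on HeLa lamin A-EGFP minigene reporter cells. Compound incubation 48 hrs at 37 °C in Opti-MEM with 2% FBS; DMSO 0.5% final.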
# 12-hLO inh: qHTS Assay for Inhibitors of 12-hLO (12-human lipoxygenase); purified 12-hLO, xylenol orange hydroperoxide absorbance; Potency, µM (series often up to 57.1 µM), for inactives: top-dose activity change, negative = inhibition, usual class: inhibitors; Polyunsaturated fatty acid lipoxygenase ALOX12 (Homo sapiens), P18054; actives 0.12% (n = 150,000); AID 1452, 2008; active = well fitted inhibition curve with a large enough effect; inconclusive = small, poorly fitted or top-dose-only effect; note: potency is the fitted concentration of half-maximal effect; nearly all actives have a fitted effect of over 55% in size
#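 Xylenol orange chromogenic assay: hydroperoxide from 12hLO oxidises Fe(II), giving red-shifted Fe(III)-XO absorbance. Conditions: 150 nM enzyme, 40 uM arachidonic acid, 25 mM Hepes pH 7.0, 0.01% Triton X-100, 30 min, room temperature.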
# ALDH1A1 block: qHTS Assay for Inhibitors of Aldehyde Dehydrogenase 1 (ALDH1A1); Purified ALDH1A1, NADH fluorescence, propionaldehyde substrate; Potency, µM (top dose mostly 75.3 µM), without a hit: top-dose activity, negative = inhibition, most hits filed as inhibitors; actives 7.3% (n = 220,000); AID 1030, 2008;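 note: potency is the fitted concentration of half-maximal effect; plate controls were no enzyme wells and a reference inhibitor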
# Target sequence (P00352 whole entry, looked up): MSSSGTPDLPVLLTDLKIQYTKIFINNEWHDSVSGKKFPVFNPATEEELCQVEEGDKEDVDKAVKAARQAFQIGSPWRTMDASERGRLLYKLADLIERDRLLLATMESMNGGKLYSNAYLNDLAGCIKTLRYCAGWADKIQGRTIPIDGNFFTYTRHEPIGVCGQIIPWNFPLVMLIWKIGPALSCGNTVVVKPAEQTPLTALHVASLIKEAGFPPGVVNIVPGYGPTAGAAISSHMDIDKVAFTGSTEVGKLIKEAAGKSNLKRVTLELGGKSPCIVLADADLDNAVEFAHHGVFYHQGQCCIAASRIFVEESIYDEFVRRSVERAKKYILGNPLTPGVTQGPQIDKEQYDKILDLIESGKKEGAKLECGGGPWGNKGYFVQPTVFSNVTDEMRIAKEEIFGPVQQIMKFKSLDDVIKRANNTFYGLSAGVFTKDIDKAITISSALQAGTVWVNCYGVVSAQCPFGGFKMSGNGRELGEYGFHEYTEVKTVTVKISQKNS
# PNC assembly inh: High Content Assay for Compounds that inhibit the Assembly of the Perinucleolar Compartment; PC3M PTB-GFP, PNC prevalence imaging, 16 h; active compounds read low; activity change (PNC), negative = inhibition, % at 10 µM; actives 3.1% (n = 140,000); AID 2417, 2010;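 active = readout at or below -70, meaning at least 70% loss of cells showing the perinucleolar compartment, a nuclear body marking cancer cells; inconclusive = readout between -30 and a set limit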;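 note: plate controls were DMSO wells for no effect and camptothecin positive control wells for full effect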
#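 Compounds are pinned in duplicate onto adhered PC3M cells stably expressing GFP-tagged PTB and incubated 16 h at 37 C. Cells are then fixed, nuclei stained with Hoechst, and PNC-positive cells counted.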
# HPGD inh: qHTS Assay for Inhibitors of HPGD (15-Hydroxyprostaglandin Dehydrogenase); Potency, µM, inactives show at the top dose activity change, negative = inhibition, usual class: inhibitors; actives 4.3% (n = 150,000); 15-hydroxyprostaglandin dehydrogenase [NAD(+)] (Homo sapiens), P15428; purified HPGD, NADH fluorescence kinetic, PGE2 substrate; note: potency is the fitted concentration of half-maximal effect
#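 NADH formation kinetics: reaction with 30 uM PGE2 and 1 mM NAD+ (final), 20 nM enzyme, Tris-HCl pH 8 with Tween 20, after 15 min compound preincubation at room temperature. Fluorescence change, last versus first of five reads.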
# * = called active by the depositor; ? = inconclusive; / = no result shown; [ ] = dose if it differs, or a comment. This is a sample that favours compounds with a hit; in the whole collection about 10% have one here. Unless noted, calls come from the whole dose curve; as a rule, active = well fitted inhibition curve with a large enough effect (not every such curve was filed as active); inconclusive = small, poorly fitted or top-dose-only effect, or another doubt; inactive = no such curve, though single readings can be large or run the other way. Unless noted, % is set by controls: 0 for no effect and ±100 for the full control effect.
SMILES,LMNA splice mod,12-hLO inh,ALDH1A1 block,PNC assembly inh,HPGD inh
CC1(C)CC(=O)C2=C(C1)NC(SCC(N)=O)=C(C#N)C21CCCCC1,9%,-2%,?,11,-20%
O=C(CSc1ccc(Cl)cc1)NC(=O)NCc1ccco1,5%[46 µM],/,-7%,/,/
COc1ccc(C(=O)Nc2ccc(S(=O)(=O)Nc3onc(C)c3C)cc2)cc1,11%,4%,-2%,?,-31%
O=C(C1CCN(Cc2ccccc2)CC1)N1CCCC1,-3%,-2%,-5%,0,-11%
CCc1nc2ccccc2c(=O)n1NC(=O)c1c(O)c2cccc3c2n(c1=O)CCC3,1%,-3%,16%,-83*,-13%
CC(C)(C)NC(=O)c1cc(F)c(F)cc1Cl,3%,7%,11%,-21,-12%
CN1CCN(C2=Cc3ccccc3Sc3cc(F)c(Cl)cc32)CC1,-15%,-9%,5.6µM*,-6,28µM*
Cc1ccc(NC(=O)Cn2c(=O)n(Cc3ccccc3)c(=O)c3c2c2cc(C)ccc2n3C)cc1,6%[46 µM],/,/,/,/
Cc1ccc(CNC(=O)c2cnc3c(-c4ccc(F)cc4)c(C)nn3c2C)o1,25%[46 µM],/,/,/,/
Cc1oc(-c2ccccc2)cc1C(=O)Nc1cccc(/C=C/C(=O)O)c1,30%[46 µM],/,-10%,/,/
COC(=O)N1CCC2(CC1)CN(C(=O)Nc1cccc(C#N)c1)C2,/,10%,-11%,/,-25%
O=C1N=C(N2CCOCC2)S/C1=C\c1cccs1,10%[46 µM],/,?,/,/
CCCC(C(=O)NCc1cccc(Cl)c1)N1Cc2ccccc2C1=O (stereo unspecified),3%[46 µM],/,/,/,/
Cn1c(=O)[nH]c(=O)c2c1nc(Sc1nc3ccccc3s1)n2Cc1ccccc1,-11%,-11%,16µM*,-29,-4%
Cc1cccc(NCCC(=O)c2ccc([N+](=O)[O-])cc2)c1C,/,/,0.18µM*,/,/
C=CC(=O)OCCOCCOC(=O)C=C,/,-1%,25µM*,/,-4%
Cc1ccc(CNS(=O)(=O)c2cnc(N)nc2)cc1,12%[46 µM],/,/,/,/
O=C1C(Cl)=C(Nc2ccc(S(=O)(=O)Nc3ccccn3)cc2)C(=O)c2ccccc21,/,?,0.63µM*,/,2.8µM*
CCOC(=O)C1=C(c2ccccc2)c2cc(OC)ccc2OC1C(=O)OCC (stereo unspecified),/,-4%[0.00818 µM],?,/,-10%
OCCNc1nc(Nc2ccccc2)nc2ccccc12,-6%,-8%,3%,-119*,-11%
C[C@@H](C(=O)O)[C@H]1C[C@]1(C)[C@H](NC(=O)OCc1ccccc1)c1ccccc1,?,3%,7.1µM*,16,-6%
Cc1ccc(-n2c(-c3cccc(C)c3)n[nH]c2=S)cc1,-3%,-19%,2%,-9,22µM*
COc1ccc(S(=O)(=O)N(C)c2ccc(C(=O)NCC3CCCO3)cc2)cc1 (stereo unspecified),5%,-1%,-8%,?,2.8µM*
COCCn1c(CNC(=O)c2cc([N+](=O)[O-])ccc2Cl)nc2cccnc21,-3%[46 µM],/,/,/,/
COc1ccc(C(=O)NCc2nnc(SCC(=O)N3CCC(C)CC3)o2)cc1,-5%[46 µM],/,?,/,/
SMILES,LMNA splice mod,12-hLO inh,ALDH1A1 block,PNC assembly inh,HPGD inh
NNC(=O)c1ccc(N2CCc3ccccc32)c([N+](=O)[O-])c1,-25%[46 µM],/,1.6µM*,/,/
COc1cc(/C=N/NC(=S)NC2CC3C=CC2C3)cc(OC)c1OC (stereo unspecified),/,/,2.5µM*,/,/
COc1ccc(C2=NN(C(=S)Nc3ccccc3)C(c3ccccc3)C2)cc1 (stereo unspecified),10%,2%,13µM*,-4,-23%
Cc1ccc(S(=O)(=O)NC(C)(C)CSc2nnc(Nc3ccccc3)s2)cc1,?,-11%,20µM*,?,-10%
CCCc1cc(=O)oc2cc(C)cc(OC(=O)c3ccco3)c12,?,-5%,2.2µM*,?,3%
c1ccc(-n2cc(CNCCc3cscn3)c(-c3ccc4c(c3)OCO4)n2)cc1,5%[46 µM],/,?,/,/
Cc1ccc(NCCC(=O)c2cccs2)cc1,?,/,0.89µM*,/,/
COc1ccc(NC(=S)N2CCN(c3ccc([N+](=O)[O-])cc3)CC2)cc1OC,/,/,4%,/,/
Cc1cc(CNC(=O)[C@H](C)[C@H]2C[C@]2(C)[C@H](NC(=O)OCc2ccccc2)c2ccccc2)nn1C,/,-1%,4µM*,/,-9%
Cc1ccc(CN2C(=O)C3(c4ccccc42)N(c2cccc(C(F)(F)F)c2)C(=O)CS3(=O)=O)cc1 (stereo unspecified),-10%[46 µM],/,/,/,/
COc1ccc(/C=N\NC(=O)c2cc(O)c(O)c(O)c2)cc1CN1CCN(c2ccc(F)cc2)CC1,-17%,-13%,13µM*,-13,-23%
Cc1ccc(C2CC2C(=O)NNC(=S)Nc2ccc(Cl)cc2)cc1 (stereo unspecified),?,17%,8.9µM*,-97*,?
COC(=O)CSc1nc(NCC(C)C)nc(N2CCOCC2)n1,7%,2%,11%,26,5%
C=CCOc1cccc(C2C(C(=O)c3ccco3)=C(O)C(=O)N2CCN2CCOCC2)c1 (stereo unspecified),2%,-1%,25µM*,-24,-16%
Cc1oc(=O)c(NC(=O)c2ccccc2)cc1C(=O)c1ccccc1,?,-7%,18µM*,25,-15%

# Source: PubChem BioAssay (National Center for Advancing Translational Sciences (NCATS))
